Assay results from the supplement of paper PMC10849652.
Of roughly 7,900 targets only a part is listed; those with a hit were picked by preference. About 0.6% of all pairs of compound and target were hits. Values without a mark were called inactive.

Assays:
Experiment in all cases: log2 fold change, soluble protein after heating vs DMSO (PISA); higher = thermal stabilisation; K562 cells, 10 uM, 30 min; active = over 0.2 and 3.5 SD of the protein, either way, in both replicates (recomputed)
[1] = compound: C#Cc1cccc(Nc2ncnc3cc(OCCOC)c(OCCOC)cc23)c1 [erlotinib]
Summary of the method: (§1)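 K562 cells at 2×10^6 cells/mL were treated with 10 μM compound for 30 min. Aliquots were heated for 3 min across 48°C-58°C, pooled, and extracted in PBS with 0.5% NP-40 at 4°C; soluble protein was the supernatant after 21,000xg for 90 min. Soluble protein was quantified by TMTpro 16plex LC-MS/MS with channel sums equalised, and reported as log2 fold change in thermal stability against DMSO controls, with values from duplicates.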

[2] = compound: C/C(=N\NC(=O)C1=CC(=CC=C1)S(=O)(=O)N2CCOCC2)/C3=C(C=CC(=C3)Cl)O
Summary of the method: as §1

[3] = compound: C1=CC(=C(C=C1Cl)C2=NC3=NC=CN=C3C(=N2)NC4=CC=NC=C4)F
Summary of the method: as §1

[4] = compound: C1=CC(=CC=C1C2=NC3=C(N2)C=C(C=C3)C(=O)N)OC4=CC=C(C=C4)Cl
Summary of the method: as §1

[5] = compound: C1=CC2=C(C=CC(=C2)/C=C\3/C(=O)NC(=NCC4=CC=CS4)S3)N=C1
Summary of the method: as §1

[6] = compound: C1=CC2=NC=CN=C2C=C1/C=C/3\C(=O)NC(=O)S3
Summary of the method: as §1

[7] = compound: C1=CC=C(C=C1)C2=NC(=C(N2)C3=CC=NC=C3)C4=CC(=C(C=C4)Cl)O
Summary of the method: as §1

[8] = compound: C1=CC=C2C(=C1)C3=NNC4=CC=CC(=C43)C2=O
Summary of the method: as §1

[9] = compound: C1CCN(C1)C(=O)NC2=CC=CC(=C2)NC3=NC=C(C(=N3)NCCC4=CN=CN4)Br
Summary of the method: as §1

[10] = compound: C1CN(CCC1(CC2=CC=C(C=C2)Cl)N)C3=NC=NC4=C3C=CN4
Summary of the method: as §1

UniProt Q8NBF2, sequence (Q8NBF2 whole entry, looked up): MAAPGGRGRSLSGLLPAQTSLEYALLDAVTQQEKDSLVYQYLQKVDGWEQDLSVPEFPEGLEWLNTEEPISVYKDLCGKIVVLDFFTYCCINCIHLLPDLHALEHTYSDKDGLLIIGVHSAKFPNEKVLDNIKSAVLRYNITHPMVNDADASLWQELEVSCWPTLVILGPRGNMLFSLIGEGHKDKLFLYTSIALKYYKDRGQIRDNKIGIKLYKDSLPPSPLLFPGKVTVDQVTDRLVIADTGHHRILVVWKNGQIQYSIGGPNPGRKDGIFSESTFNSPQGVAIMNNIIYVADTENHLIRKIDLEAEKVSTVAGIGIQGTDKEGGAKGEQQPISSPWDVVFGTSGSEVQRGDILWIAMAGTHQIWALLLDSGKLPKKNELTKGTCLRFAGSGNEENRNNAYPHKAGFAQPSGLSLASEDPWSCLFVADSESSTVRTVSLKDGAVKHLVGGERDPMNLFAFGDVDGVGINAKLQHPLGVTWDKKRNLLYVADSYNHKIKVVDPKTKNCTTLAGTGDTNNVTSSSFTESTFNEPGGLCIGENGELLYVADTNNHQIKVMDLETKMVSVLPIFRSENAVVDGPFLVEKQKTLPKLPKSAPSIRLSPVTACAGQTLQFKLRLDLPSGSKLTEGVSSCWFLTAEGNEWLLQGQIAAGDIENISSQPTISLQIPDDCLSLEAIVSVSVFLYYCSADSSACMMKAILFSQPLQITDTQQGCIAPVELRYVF
UniProt Q15102, sequence (Q15102 whole entry, looked up): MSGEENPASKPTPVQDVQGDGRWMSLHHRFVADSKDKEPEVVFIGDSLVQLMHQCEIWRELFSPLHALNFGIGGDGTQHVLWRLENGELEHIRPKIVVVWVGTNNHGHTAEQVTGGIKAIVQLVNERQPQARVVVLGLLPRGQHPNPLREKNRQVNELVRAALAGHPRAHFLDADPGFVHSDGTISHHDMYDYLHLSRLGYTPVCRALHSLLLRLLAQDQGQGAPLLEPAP
UniProt Q99747, sequence (Q99747 whole entry, looked up): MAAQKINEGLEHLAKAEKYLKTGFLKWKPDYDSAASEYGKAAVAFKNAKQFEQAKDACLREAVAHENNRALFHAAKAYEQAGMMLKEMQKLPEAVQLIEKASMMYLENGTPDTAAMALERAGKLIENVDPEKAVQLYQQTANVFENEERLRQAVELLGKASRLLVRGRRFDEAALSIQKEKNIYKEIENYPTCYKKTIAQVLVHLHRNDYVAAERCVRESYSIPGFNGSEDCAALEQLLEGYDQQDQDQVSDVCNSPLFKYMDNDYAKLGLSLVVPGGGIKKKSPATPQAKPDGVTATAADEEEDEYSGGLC
UniProt O43809, sequence (O43809 whole entry, looked up): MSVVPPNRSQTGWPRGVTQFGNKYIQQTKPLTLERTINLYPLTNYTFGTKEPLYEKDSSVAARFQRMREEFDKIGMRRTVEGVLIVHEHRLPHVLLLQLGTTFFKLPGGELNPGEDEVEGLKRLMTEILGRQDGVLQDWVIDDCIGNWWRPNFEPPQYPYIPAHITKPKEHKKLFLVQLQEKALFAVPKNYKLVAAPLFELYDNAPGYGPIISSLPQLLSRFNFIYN
UniProt O14950, sequence (O14950 whole entry, looked up): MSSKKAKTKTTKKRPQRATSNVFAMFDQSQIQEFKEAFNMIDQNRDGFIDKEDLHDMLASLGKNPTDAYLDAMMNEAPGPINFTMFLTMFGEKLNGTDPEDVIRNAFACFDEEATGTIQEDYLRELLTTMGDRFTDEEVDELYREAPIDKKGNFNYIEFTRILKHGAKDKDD
UniProt Q8N5F7, sequence (Q8N5F7 whole entry, looked up): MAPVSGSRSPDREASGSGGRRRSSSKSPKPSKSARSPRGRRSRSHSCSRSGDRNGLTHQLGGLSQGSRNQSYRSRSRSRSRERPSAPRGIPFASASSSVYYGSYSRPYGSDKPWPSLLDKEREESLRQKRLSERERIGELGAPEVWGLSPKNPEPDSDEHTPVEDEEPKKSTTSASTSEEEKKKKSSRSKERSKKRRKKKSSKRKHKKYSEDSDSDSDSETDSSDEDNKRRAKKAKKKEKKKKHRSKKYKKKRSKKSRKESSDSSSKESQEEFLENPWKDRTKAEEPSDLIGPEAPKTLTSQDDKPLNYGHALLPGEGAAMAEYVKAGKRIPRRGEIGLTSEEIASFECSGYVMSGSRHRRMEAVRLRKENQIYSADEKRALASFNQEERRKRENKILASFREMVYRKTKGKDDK
UniProt O00567, sequence (O00567 whole entry, looked up): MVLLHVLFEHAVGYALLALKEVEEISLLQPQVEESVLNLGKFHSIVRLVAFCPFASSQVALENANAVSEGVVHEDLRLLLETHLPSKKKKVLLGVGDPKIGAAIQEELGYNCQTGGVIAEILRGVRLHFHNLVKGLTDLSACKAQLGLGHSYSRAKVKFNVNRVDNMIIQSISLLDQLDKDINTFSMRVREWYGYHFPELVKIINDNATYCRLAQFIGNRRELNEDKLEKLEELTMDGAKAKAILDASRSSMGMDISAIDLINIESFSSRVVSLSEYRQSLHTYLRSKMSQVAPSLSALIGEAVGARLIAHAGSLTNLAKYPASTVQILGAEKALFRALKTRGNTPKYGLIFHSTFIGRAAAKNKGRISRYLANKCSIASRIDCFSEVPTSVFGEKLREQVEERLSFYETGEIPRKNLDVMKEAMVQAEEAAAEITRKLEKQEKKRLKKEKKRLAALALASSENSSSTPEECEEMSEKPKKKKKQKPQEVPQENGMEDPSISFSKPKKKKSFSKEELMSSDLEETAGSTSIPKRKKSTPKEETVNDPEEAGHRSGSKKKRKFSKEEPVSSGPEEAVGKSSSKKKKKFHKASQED
UniProt Q96I59, sequence (Q96I59 whole entry, looked up): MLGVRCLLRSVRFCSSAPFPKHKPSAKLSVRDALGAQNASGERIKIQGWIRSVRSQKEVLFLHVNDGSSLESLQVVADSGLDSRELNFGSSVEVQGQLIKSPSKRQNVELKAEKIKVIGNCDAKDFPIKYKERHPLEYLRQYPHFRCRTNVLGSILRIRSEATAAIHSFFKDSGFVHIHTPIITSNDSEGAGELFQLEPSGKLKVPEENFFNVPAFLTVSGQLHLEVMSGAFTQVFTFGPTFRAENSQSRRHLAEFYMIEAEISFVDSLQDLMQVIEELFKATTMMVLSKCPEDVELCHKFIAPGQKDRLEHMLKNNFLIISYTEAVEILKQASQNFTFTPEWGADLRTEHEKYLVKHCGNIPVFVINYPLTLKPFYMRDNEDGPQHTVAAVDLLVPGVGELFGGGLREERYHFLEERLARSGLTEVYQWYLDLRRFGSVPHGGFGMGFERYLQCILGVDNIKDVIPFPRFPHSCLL
UniProt Q15021, sequence (Q15021 whole entry, looked up): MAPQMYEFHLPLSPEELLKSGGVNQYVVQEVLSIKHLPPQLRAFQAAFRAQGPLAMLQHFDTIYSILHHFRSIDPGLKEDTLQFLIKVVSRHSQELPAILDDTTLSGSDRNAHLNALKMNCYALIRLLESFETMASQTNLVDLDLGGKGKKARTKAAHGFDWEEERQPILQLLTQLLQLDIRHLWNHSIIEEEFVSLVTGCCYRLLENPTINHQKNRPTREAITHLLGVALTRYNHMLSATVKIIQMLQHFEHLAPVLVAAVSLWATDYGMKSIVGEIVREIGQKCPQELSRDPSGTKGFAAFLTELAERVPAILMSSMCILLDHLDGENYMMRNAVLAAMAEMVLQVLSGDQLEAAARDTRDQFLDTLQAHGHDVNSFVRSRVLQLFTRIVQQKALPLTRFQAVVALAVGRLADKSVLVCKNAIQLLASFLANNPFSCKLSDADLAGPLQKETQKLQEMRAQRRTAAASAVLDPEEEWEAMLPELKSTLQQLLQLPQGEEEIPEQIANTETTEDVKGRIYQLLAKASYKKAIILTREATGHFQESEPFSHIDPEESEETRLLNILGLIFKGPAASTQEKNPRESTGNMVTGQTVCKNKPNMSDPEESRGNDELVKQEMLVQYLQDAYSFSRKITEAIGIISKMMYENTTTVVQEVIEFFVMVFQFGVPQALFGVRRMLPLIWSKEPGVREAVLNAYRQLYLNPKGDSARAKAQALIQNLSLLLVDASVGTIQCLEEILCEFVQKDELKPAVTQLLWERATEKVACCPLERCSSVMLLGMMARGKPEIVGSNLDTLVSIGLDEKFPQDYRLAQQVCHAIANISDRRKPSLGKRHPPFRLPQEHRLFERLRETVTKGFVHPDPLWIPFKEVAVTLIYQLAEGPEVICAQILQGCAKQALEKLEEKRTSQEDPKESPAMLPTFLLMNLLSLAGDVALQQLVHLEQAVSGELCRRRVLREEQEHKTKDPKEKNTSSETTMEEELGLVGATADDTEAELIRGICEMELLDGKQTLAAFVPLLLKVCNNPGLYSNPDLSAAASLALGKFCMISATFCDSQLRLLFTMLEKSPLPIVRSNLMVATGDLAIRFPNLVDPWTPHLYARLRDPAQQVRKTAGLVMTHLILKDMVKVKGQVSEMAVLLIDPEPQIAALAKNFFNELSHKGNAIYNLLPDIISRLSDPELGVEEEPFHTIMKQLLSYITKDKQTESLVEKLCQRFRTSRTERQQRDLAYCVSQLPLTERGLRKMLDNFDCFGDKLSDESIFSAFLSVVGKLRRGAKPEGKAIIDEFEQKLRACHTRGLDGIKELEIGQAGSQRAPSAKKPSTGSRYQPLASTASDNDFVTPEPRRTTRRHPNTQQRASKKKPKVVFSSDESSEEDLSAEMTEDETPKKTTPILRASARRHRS
UniProt Q9BV86, sequence (Q9BV86 whole entry, looked up): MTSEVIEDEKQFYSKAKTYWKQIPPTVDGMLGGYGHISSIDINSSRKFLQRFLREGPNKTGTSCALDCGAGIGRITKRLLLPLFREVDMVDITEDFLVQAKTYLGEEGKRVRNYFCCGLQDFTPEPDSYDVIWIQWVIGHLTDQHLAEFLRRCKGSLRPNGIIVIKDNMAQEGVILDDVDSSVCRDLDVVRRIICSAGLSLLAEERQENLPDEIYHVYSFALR
UniProt Q8WVJ2, sequence (Q8WVJ2 whole entry, looked up): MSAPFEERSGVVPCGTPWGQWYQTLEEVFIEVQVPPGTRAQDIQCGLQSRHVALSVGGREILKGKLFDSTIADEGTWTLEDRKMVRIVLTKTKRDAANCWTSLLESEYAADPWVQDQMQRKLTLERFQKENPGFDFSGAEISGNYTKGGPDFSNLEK

Target	log2 fold change [1]	log2 fold change [2]	log2 fold change [3]	log2 fold change [4]	log2 fold change [5]	log2 fold change [6]	log2 fold change [7]	log2 fold change [8]	log2 fold change [9]	log2 fold change [10]
MRPS12 (UniProt O15235)	-0.013	0.008	-0.13	0.095	-0.052	0.018	0.099	0.165	0.025	-0.063
NSMCE4A (UniProt Q9NXX6)	-0.044	0.028	-0.002	0.072	0.182	-0.138	-0.031	-0.192	0.056	0.117
MYL12B (UniProt O14950)	0.016	0.091	0.02	0.006	-0.072	-0.019	0.157	0.023	-0.045	0.005
NUDT21 (UniProt O43809)	-0.02	0.07	-0.127	0.047	-0.035	-0.015	-0.026	0.008	0.003	-0.089
MTMR14 (UniProt Q8NCE2)	-0.019	0.009	0.047	0.037	0.002	0.009	-0.038	-0.05	-0.05	0.028
OSTM1 (UniProt Q86WC4)	0.034	0.111	0.077	0.107	-0.106	0.001	0.044	-0.047	-0.035	-0.002
MPHOSPH10 (UniProt O00566)	-0.079	-0.005	-0.412	-0.023	0.031	0.061	0.07	-0.004	0.024	-0.023
MRPS26 (UniProt Q9BYN8)	-0.081	0.004	0.004	0.157	0.038	0.088	-0.042	0.06	-0.19	0.024
NOL7 (UniProt Q9UMY1)	-0.151	-0.208	-0.728 (active)	0.005	-0.179	0	-0.071	-0.058	0.045	-0.189
NUDCD2 (UniProt Q8WVJ2)	0.054	-0.003	0.019	-0.071	0.025	0.018	-0.014	0.012	-0.107	-0.08
OSBP (UniProt P22059)	-0.059	0.111	0.063	0.109	-0.009	0.019	-0.027	-0.042	-0.001	0.013
MPP1 (UniProt Q00013)	0.083	0.098	0.027	0.016	0.004	-0.001	0.012	0.033	-0.048	-0.019
NCK1 (UniProt P16333)	0.045	0.206	-0.066	0	0.179	-0.019	-0.084	0	-0.135	-0.081
NTMT1 (UniProt Q9BV86)	0.039	0.13	0.086	0.002	0.039	0.032	0.006	0.086	-0.101	0.151
NCAPD2 (UniProt Q15021)	0.029	0.107	0.005	-0.05	0.024	0.04	0.013	0.022	-0.001	-0.103
NHLRC2 (UniProt Q8NBF2)	0.035	0	-0.059	0.057	0.065	-0.074	-0.114	0.042	0.051	0.001
NCL (UniProt P19338)	-0.154	-0.231	-0.723	-0.012	-0.109	-0.017	-0.112	0.061	0.037	-0.148
PAFAH1B3 (UniProt Q15102)	0.028	0.091	0.029	0.017	0.148	-0.038	0.085	0.061	-0.058	0.032
NOP53 (UniProt Q9NZM5)	-0.201	-0.272	-0.231	0.005	-0.298	0.036	-0.147	-0.121	0.058	-0.387
NAPG (UniProt Q99747)	0.081	0.134	0.072	-0.019	0.021	0.038	-0.009	0.033	-0.037	-0.016
NDUFS4 (UniProt O43181)	-0.001	-0.031	-0.004	0.07	-0.093	0.077	-0.104	-0.081	0.082	0.111
NKAP (UniProt Q8N5F7)	0.029	0.023	-0.041	0.041	-0.189	-0.047	-0.085	-0.051	-0.064	-0.007
MRPS35 (UniProt P82673)	-0.068	-0.028	-0.048	0.14	0.003	-0.043	0.022	0.096	0.042	-0.08
ORC3 isoform 2 (UniProt Q9UBD5)	0.134	-0.068	-0.024	-0.021	0.214	0.042	0.013	0.072	-0.013	0.07
MRPS17 (UniProt Q9Y2R5)	-0.034	-0.019	-0.125	0.142	-0.062	0	0.042	0.088	-0.014	-0.126
MON2 isoform 5 (UniProt Q7Z3U7)	0.034	0.034	0.072	-0.019	0.016	0.015	0.015	0.007	-0.019	0.004
NFX1 (UniProt Q12986)	0.065	-0.024	-0.26	0.058	0.042	-0.069	-0.039	-0.107	0.014	0.048
NARS2 (UniProt Q96I59)	0.037	0.065	0.07	0.008	-0.018	-0.004	0.053	0.017	-0.002	-0.083
NOP56 (UniProt O00567)	-0.093	-0.012	-0.676 (active)	0.087	-0.232	0.045	-0.164	-0.109	-0.111	-0.15
NECTIN2 (UniProt Q92692)	0.002	0.005	0.064	-0.006	0.002	0.008	-0.04	-0.041	-0.045	0.077
